Usually viability stands for the share of living cells, or the viability signal relative to a control. As usually defined, the inhibition is the drop in the measured response relative to a control, in per cent.

The nature of assay [1]: P. berghei load reduction in hepatocytes – cell-based, HepG2, luciferase luminescence, HepG2 viability, primary screen (AID 624349; in the data active means parasite load remaining mostly below about 12%, no sharp cut-off; inactive means mostly above about 10%;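 further: 100% = mean of DMSO negative control wells on the same plate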). The note with it: P. berghei liver stage in HepG2, luciferase luminescence, concentration not given here; parasite load remaining: stronger effect = lower value; viability: measured here: HepG2 viability without parasites.
Assay [2] can be described thus: viability loss with induced miR-34 in A549 – imaging, A549 dox-inducible miR-34, nuclei and caspase counts, primary screen (AID 1347080). The note with it: A549 miR-34 inducible, Hoechst nuclei count, 48 h.
Assay [3] can be described thus: MELAS cybrid and Rieske KO viability enhancers – cell-based, MELAS cybrids, Rieske KO mouse fibroblasts, CellTiter-Glo, primary screen (AID 1508586;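 active means mean z-score across replicates of 1.96 or higher in either the MELAS or the Rieske mutant cell line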;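 further: z relative to plate mean and SD of compound and empty wells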). Particulars: low glucose. (In general: Cellular ATP, detected with luciferase, serves as a proxy for viable cell number.)
Assay [4] can be described thus: compounds altering viability of human ES cells (AID 493140; call rule not given here;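 further: cells exposed to compounds for four days before counting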). The note with it: human embryonic stem cell survival screen; stronger effect = higher value.
A short description of assay [5]: galactose survival enhancers in mitochondrial complex I cybrids – cell-based, galactose medium, ATP luminescence, primary screen (AID 1645843;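 active means z-score of at least 1.8 in each of two replicates, scored against plate mean and spread of sample wells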;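 further: positive z means more ATP and so rescue of galactose-driven cybrid death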). The note with it: complex I mutant cybrid cells, 72 h, stronger effect = higher value.
Assay [6] addresses NAD(+) hydrolase SARM1 (Homo sapiens) (UniProt Q6SZW1). Kind of assay: blocking NAD cleavage by SARM1 SAM-TIR – cell lysate, NAD-Glo luminescence (AID 1508614;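 active means compound whose remaining NAD level is above about 45 nM, limit read from the data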). The note with it: SAM-TIR HEK293T lysate NADase, at 1 µM, stronger effect = higher value.
Assay [7] deals with ATP-dependent translocase ABCB1 (Homo sapiens) (UniProt P08183). Kind of assay: P-glycoprotein substrate transport blockade – cell-based (AID 377; in the data active means fluorescence slope change above about 50%). The note with it: MDR1-expressing cells, fluorescent substrate accumulation slope; stronger effect = higher value; concentration not given here.
Assay [8] has as its system Hepatitis C virus NS3 helicase. Description: blockers of NS3h binding to ssDNA – biochemical, fluorescence polarization, LOPAC1280 library, primary screen (AID 687035; in the data active means inhibition above about 37%). The note with it: Purified HCV NS3 helicase, Cy5-dT15 ssDNA binding fluorescence polarization; stronger effect = higher value; concentration not given here.
The nature of assay [9]: compounds altering Cy5-DNA-NS3h complex signal – biochemical, LOPAC1280, artefact control for HCV NS3 helicase inhibitor project (AID 687037; call rule not given here). Particulars: Cy5-DNA-NS3h complex fluorescence interference counterscreen.
Setting [10] is: stronger effect = lower value, cell number ratio, induced over uninduced.
Where [11] appears, read: measured here: relative caspase fold change +Dox/-Dox.
[12] abbreviates: measured here: total cells with miR-34 induction, stronger effect = lower value.
Setting [13] is: measured here: total cells without miR-34 induction.
Where [14] appears, read: MELAS cybrid survival, CellTiter-Glo 48 h, stronger effect = higher value.
Where [15] appears, read: Rieske KO mouse fibroblast survival, CellTiter-Glo 72 h.

Molecules are shown by their SMILES. Values joined by “and” are separate entries in the source; they are usually repeats but may differ in a detail not shown here. Identical values can stand only once. Records with an inconclusive call do not appear. Some structures have more than one record in an assay (separate samples or runs), and their calls can disagree. Active and inactive are the calls of the source.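 How the source made its calls, unless noted: active means compounds whose cell count with miR-34 switched on is under 0.7 times the count with it off; inactive means the rest.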

Chain of NAD(+) hydrolase SARM1 (Homo sapiens) (Q6SZW1 whole entry, looked up): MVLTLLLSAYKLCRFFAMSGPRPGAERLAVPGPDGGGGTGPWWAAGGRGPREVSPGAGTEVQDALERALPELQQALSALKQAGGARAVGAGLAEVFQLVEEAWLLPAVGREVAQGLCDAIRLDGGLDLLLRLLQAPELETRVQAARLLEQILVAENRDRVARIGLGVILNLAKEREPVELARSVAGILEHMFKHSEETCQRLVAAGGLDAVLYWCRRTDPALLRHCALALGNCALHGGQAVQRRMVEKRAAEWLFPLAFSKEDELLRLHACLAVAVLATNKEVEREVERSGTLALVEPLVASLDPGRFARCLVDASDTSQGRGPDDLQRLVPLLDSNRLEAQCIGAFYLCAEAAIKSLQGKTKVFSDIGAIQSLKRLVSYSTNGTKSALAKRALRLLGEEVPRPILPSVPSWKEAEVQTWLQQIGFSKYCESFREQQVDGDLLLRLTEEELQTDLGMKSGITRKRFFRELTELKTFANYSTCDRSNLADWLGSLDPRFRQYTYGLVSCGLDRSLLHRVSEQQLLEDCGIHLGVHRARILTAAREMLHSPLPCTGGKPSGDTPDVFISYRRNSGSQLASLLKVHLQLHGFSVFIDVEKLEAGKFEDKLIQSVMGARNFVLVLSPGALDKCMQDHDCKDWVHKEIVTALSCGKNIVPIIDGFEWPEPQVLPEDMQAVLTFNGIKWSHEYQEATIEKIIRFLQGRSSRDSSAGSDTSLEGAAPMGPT
Chain of ATP-dependent translocase ABCB1 (Homo sapiens) (P08183 whole entry, looked up): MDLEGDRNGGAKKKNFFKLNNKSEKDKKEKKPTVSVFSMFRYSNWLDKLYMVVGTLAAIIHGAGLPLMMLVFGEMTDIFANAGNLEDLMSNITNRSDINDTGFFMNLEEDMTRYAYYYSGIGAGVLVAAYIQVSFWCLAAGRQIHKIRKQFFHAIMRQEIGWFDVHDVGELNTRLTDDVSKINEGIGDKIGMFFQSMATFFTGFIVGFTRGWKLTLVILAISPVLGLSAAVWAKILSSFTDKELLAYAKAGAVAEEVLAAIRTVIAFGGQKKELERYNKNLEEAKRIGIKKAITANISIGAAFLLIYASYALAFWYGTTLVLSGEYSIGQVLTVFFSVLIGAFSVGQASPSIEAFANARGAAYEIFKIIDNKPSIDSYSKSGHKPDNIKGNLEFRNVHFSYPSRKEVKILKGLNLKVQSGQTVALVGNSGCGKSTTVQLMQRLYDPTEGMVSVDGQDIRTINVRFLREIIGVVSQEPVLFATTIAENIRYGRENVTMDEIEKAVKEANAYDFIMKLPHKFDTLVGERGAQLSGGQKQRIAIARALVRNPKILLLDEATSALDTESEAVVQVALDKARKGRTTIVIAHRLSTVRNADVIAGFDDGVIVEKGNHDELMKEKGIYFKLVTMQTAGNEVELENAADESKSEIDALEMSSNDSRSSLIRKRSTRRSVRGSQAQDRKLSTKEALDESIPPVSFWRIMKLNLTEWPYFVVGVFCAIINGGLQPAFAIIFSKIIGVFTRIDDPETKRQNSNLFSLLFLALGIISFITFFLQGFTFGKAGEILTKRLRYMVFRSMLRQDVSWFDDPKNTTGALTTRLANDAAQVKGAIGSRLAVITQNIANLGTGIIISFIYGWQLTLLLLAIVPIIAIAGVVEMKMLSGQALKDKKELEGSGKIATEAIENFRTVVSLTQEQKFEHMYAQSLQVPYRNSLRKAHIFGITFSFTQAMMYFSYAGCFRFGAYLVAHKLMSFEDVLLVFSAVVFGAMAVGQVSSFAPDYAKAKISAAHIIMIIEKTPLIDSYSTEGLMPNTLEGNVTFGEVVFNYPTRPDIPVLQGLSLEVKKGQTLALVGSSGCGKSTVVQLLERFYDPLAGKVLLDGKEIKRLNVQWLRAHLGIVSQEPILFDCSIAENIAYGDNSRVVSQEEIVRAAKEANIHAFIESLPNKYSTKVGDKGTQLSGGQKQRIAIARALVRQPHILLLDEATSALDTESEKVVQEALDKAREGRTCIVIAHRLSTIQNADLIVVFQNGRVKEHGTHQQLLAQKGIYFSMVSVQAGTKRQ

As for `CN1[C@@H]2CC[C@H]1CC(OC(=O)C1C=Nc3ccccc31)C2` (some centres undefined), the parasite load remaining in assay [1] is 130% (inactive). Besides, the viability in assay [1] was 98.7%. The fold change in assay [2] (setting [10]) is 0.853 (inactive) and 0.904 (inactive); in [2] (setting [11]), 1.46 and 2.72. Also, the cell count in [2] (setting [12]) was 8760 and 8980; in assay [2] (setting [13]), 10300 and 9930. The z-score was 2.22 (active) and 0.522 (inactive) in [3] (setting [14]); -0.387 and 0.113 in [3] (setting [15]).
`CCC(=O)OC(Cc1ccccc1)(c1ccccc1)C(C)CN(C)C` (centres undefined): the survival in [4] is 8.25 (inactive). Moreover, the parasite load remaining in assay [1] was 85.5% (inactive). The viability in assay [1] came out at 74.7%. Besides, the fold change in assay [2] (stronger effect = lower value) is 0.896 (inactive); in assay [2] (setting [11]), 0.845. Also, the cell count in [2] (setting [12]) was determined as 9110; in assay [2] (setting [13]), 10200. Also, the z-score in assay [3] (setting [14]) is 0.276 (inactive); in assay [3] (setting [15]), -0.451.
In the case of `C[C@]12CC[C@H](O)C[C@H]1CC[C@@H]1[C@@H]2C[C@@H](O)[C@]2(C)[C@@H](C3=CC(=O)OC3)CC[C@]12O`, the survival in assay [4] is 8.33 (inactive). Further, the parasite load remaining in [1] was 0.32% (inactive). In assay [1], this molecule came in with a viability of 57%. Also, the fold change was 0.713 (inactive) in [2] (stronger effect = lower value) and 1.4 in assay [2] (setting [11]). The cell count in assay [2] (setting [12]) was determined as 550; in assay [2] (setting [13]), 772. The z-score in assay [3] (setting [14]) was 2.02 (active); in [3] (setting [15]), -0.935.
Turning to `CNC1CC(c2ccc(Cl)c(Cl)c2)c2ccccc21` (centres undefined), the fold change in [2] (setting [10]) is 0.956 (inactive); in assay [2] (setting [11]) it was 1.45. The cell count in assay [2] (setting [12]) was found to be 5010; in [2] (setting [13]), 5240. For the same molecule, the z-score in [5] was -1.44 (inactive).
On to `C[C@]12CC(=CO)C(=O)CC1CCC1C2CC[C@@]2(C)C1CC[C@]2(C)O` (some centres undefined), for which the fold change is 0.96 (inactive) in assay [2] (stronger effect = lower value) and 2.87 in [2] (setting [11]). The cell count in assay [2] (setting [12]) was 9400; in [2] (setting [13]) it was 9790. Further, the z-score in [5] is -1.14 (inactive).
Turning to `CN1CC[C@]2(c3cccc(O)c3)Cc3nc4ccccc4cc3CC2C1` (some centres undefined), the figures for the fold change in assay [2] (setting [10]) and in assay [2] (setting [11]) were 0.813 (inactive) and 1.31, respectively. In addition, the cell count in assay [2] (setting [12]) is 7470; in assay [2] (setting [13]), 9190. Also, in assay [5], the z-score is -0.555 (inactive).
For `CCC(C)(C)O`, the fold change in assay [2] (stronger effect = lower value) was 0.953 (inactive); in assay [2] (setting [11]) it was 0.901. The cell count stood at 9020 in [2] (setting [12]) and 9470 in assay [2] (setting [13]). In assay [6], the remaining NAD is 10 nM (inactive).
In the case of `C[C@]12CCC3[C@@H](CC[C@@H]4C[C@H](O)CC[C@]34C)[C@@H]1CCC2=O` (some centres undefined), the fluorescence slope change in assay [7] was 52.7% (active). Also, the survival in [4] was 4.25 (inactive). The parasite load remaining in [1] was 68.6% (inactive). In addition, in assay [1], the viability turned out to be 95.7%. Also, the figures for the fold change in assay [2] (stronger effect = lower value) and in assay [2] (setting [11]) were 0.895 (inactive) and 1.16, respectively. Also, the cell count in assay [2] (setting [12]) was 8930; in assay [2] (setting [13]) it was 9980. The z-score in assay [3] (setting [14]) is -0.449 (inactive); in assay [3] (setting [15]), 0.448.
Consider `CCCCCN(C)CCC(O)(P(=O)(O)O)P(=O)(O)O`, for which, in [8], the inhibition was -2% (inactive). Besides, the fluorescence ratio (interference) in assay [9] is 1 (inactive). The fold change in assay [2] (setting [10]) was 0.977 (inactive) and 0.868 (inactive); in assay [2] (setting [11]), 0.937 and 1.66. Also, the cell count in assay [2] (setting [12]) is 10500 and 8850; in [2] (setting [13]), 10800 and 10200. Further, the z-score was -0.786 (inactive) and -0.235 (inactive) in assay [3] (setting [14]); 0.068 and -1.03 in assay [3] (setting [15]); 0.42 (inactive) and 0.08 (inactive) in assay [5].
As for `Clc1ccc(C(Cn2ccnc2)OCc2csc3c(Cl)cccc23)c(Cl)c1` (centres undefined), in assay [4], the survival was 10.7 (inactive). In addition, the parasite load remaining in assay [1] was 93.3% (inactive) and 30.9% (inactive). In addition, the viability in [1] is 80.2% and 95%. The fold change was 0.952 (inactive) and 0.861 (inactive) in [2] (stronger effect = lower value); 0.728 and 1 in assay [2] (setting [11]). In addition, the cell count in [2] (setting [12]) is 7030 and 8370; in assay [2] (setting [13]), 7390 and 9720. The z-score in assay [3] (setting [14]) is 0.182 and 1.75 (inactive); in [3] (setting [15]), 2.82 and 1.72.

Values taken from PubChem BioAssay.
